Inconclusive results are not listed. Calls of active or inactive are those of the source. Calls follow the shape of the dose curve; as a rule, active = well fitted inhibition curve with a large enough effect; inconclusive = small, poorly fitted or top-dose-only effect; inactive = flat fitted curve, though single readings scatter.
These compounds were tested on CRL-7250 (assay: qHTS assay to identify novel small-molecules to repurpose for Merkel cell carcinoma treatment (AID 1296009; also: nearly all actives have a fitted effect of over 60% in size)). Conditions: MCC and control cell lines, CellTiter-Glo viability, 72 h; at 44.8 µM (top of the series) unless noted.
In short: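 Cells exposed to NPC (8-point) and MIPE (11-point) compound dilutions for 72 hr at 37 degree celsius; viability read by CellTiter-Glo luminescence, normalized to no-cell and DMSO in-plate controls.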

SMILES	outcome
O=C1CN(/N=C/c2ccc([N+](=O)[O-])o2)C(=O)N1	inactive
CN(C)C(=O)Oc1ccc[n+](C)c1	inactive
C[C@](N)(Cc1ccc(O)cc1)C(=O)O	inactive [at 4.96 µM]
Cc1c(NC(C)C)c(=O)n(-c2ccccc2)n1C	inactive
O=C(O)c1c(O)c(-c2ccccc2)nc2ccccc12	inactive
NC(CS)C(=O)O (configuration not stated)	inactive
O=C(NCC1CCCCN1)c1cc(OCC(F)(F)F)ccc1OCC(F)(F)F (configuration not stated)	inactive
O=S(=O)(O)CCS	inactive
Cc1[nH]cnc1-c1ccc(Cl)cc1	inactive
Cc1cc2nc3c(=O)[nH]c(=O)nc-3n(C[C@H](O)[C@H](O)[C@H](O)CO)c2cc1C	inactive [at 17.4 µM]
COc1ccc(C2CNC(=O)C2)cc1OC1CCCC1 (configuration not stated)	inactive
Cc1cc(CC(=O)O)c(C)n1-c1ccc(Cl)cc1	inactive
CC(=O)O[C@]1(C(C)=O)CC[C@H]2[C@@H]3C[C@H](C)C4=CC(=O)CC[C@]4(C)[C@H]3CC[C@@]21C	inactive
O=C(CO)[C@@H](O)[C@H](O)[C@@H](O)CO	inactive
NCCCCCC(=O)O	inactive
COC(=O)CCCCC(CCSS/C(CCO)=C(\C)N(C=O)Cc1cnc(C)nc1N)SC(C)=O (configuration not stated)	inactive
C/C(=N\O)[C@@H](C)NCC(C)(C)CN[C@H](C)/C(C)=N/O	inactive
S=P(N1CC1)(N1CC1)N1CC1	inactive [at 92 µM]
CC(C)OC(=O)OCOP(=O)(CO[C@H](C)Cn1cnc2c(N)ncnc21)OCOC(=O)OC(C)C	inactive

SMILES	outcome
CCN1CCCC1CNC(=O)c1cc(S(=O)(=O)CC)c(N)cc1OC (configuration not stated)	inactive
CCCNC(C)C(=O)Nc1c(C)csc1C(=O)OC (configuration not stated)	inactive
Nc1nc2ccc(OC(F)(F)F)cc2s1	inactive
O=C(O)CSCC(=O)NC1CCSC1=O (configuration not stated)	inactive
C[N+]1(C)[C@@H]2CC(OC(=O)[C@H](CO)c3ccccc3)C[C@H]1[C@@H]1O[C@@H]12 (some centres not stated)	inactive
O=C(O)Cc1ccc(OCCNC[C@H](O)c2ccccc2)cc1	inactive
NS(=O)(=O)c1cc(Cl)c(Cl)c(S(N)(=O)=O)c1	inactive
O=C(N[C@H](CO)[C@H](O)c1ccc([N+](=O)[O-])cc1)C(Cl)Cl	inactive
CCOC(=O)Oc1ccc(CCNC(=O)[C@H](CCSC)NC(C)=O)cc1OC(=O)OCC	inactive
Nc1ccn([C@@H]2O[C@H](CO)[C@@H](O)C2O)c(=O)n1 (some centres not stated)	inactive
O=c1cc[nH]c(=O)[nH]1	inactive
C[C@@H]1C[C@H]2[C@@H]3C[C@H](F)C4=CC(=O)C=C[C@]4(C)[C@@]3(F)[C@@H](O)C[C@]2(C)[C@@]1(O)C(=O)CO	inactive
O=c1[nH]c(=O)n([C@H]2C[C@H](O)[C@@H](CO)O2)cc1I	inactive
Cc1nc(-c2ccc(Cl)cc2)oc1COC(C)(C)C(=O)O	inactive
Cc1c(C)c2c(c(C)c1O)CCC(C)(COc1ccc(CC3SC(=O)NC3=O)cc1)O2 (configuration not stated)	inactive
Cc1cc(OI)c(C(C)C)cc1-c1cc(C(C)C)c(OI)cc1C	inactive
CCOc1nc2cccc(C(=O)O)c2n1Cc1ccc(-c2ccccc2-c2nn[nH]n2)cc1	inactive
CCOc1cc(CC(=O)N[C@@H](CC(C)C)c2ccccc2N2CCCCC2)ccc1C(=O)O	inactive
